Source: PubChem BioAssay
SARS PLpro yeast = qHTS of Yeast-based Assay for SARS-CoV PLP; S. cerevisiae expressing SARS-CoV PLpro, growth rescue; Potency, µM (titrated, usually from 32.9 µM), without a hit: at the highest dose activity, positive = growth rescue, usual class: activators; 330,000 compounds, 0.19% hits; AID 485353, 2010; calls by dose curve; further: potency means the concentration at half of the fitted maximal effect; 0% is about no effect; nearly all actives have a fitted effect of over 55% in size
HCV inhibitor = qHTS Assay for Inhibitors of Hepatitis C Virus (HCV). Potency, µM (top dose mostly 41.8 µM), inactives show top-dose activity change, negative = inhibition, hits mostly inhibitors. Huh7.5.1 HCVcc-Cre infection, luciferase reporter, 44 h. 340,000 compounds, 3.4% hits; further: potency means the concentration at half of the fitted maximal effect; on the % scale 0 is the no-effect control and ±100 the full control effect
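Antiviral activity was scored by luciferase reporter output from cells infected with HCVcc-Cre (~0.5 moi) in presence of compound, 44 h infection period, cells seeded 1,000/well 4 h prior.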
Sm TGR block = qHTS Assay for the Inhibitors of Schistosoma Mansoni Peroxiredoxins | Schistosoma mansoni thioredoxin glutathione reductase (TGR), Q962Y6 | purified TGR, DTNB reduction, TNB absorbance 405 nm | Potency, µM (series often up to 114 µM), for inactives: top-dose activity change, negative = inhibition, hits mostly inhibitors | 360,000 compounds, 3% hits | AID 485364, 2010; further: potency means the concentration at half of the fitted maximal effect; on the % scale 0 is the no-effect control and ±100 the full control effect; nearly all actives have a fitted effect of over 60% in size
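TGR 20 nM + NADPH 100 uM (dispensed conc.), cpd preinc 15 min RT; start with NADPH (500 uM addition) then DTNB (15 mM addition). Kinetic TNB absorbance, 405 nm filter. Four-parameter Hill fit across titration.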
Pf growth 48h = Primary qHTS for delayed death inhibitors of the malarial parasite plastid, 48 hour incubation; P. falciparum luciferase growth in erythrocytes, 48 h; Potency, µM (highest dose often 28.7 µM), inactives show at the highest dose activity change, negative = inhibition, usual class: inhibitors; 310,000 compounds, 5.9% hits; further: potency means the concentration at half of the fitted maximal effect; on the % scale 0 is the no-effect control and ±100 the full control effect
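Firefly luciferase activity from engineered P. falciparum reports growth; inhibitors lower the luminescent signal. Cultures contained 2% hematocrit erythrocytes at 0.1% final parasitemia.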
HCMV antiviral = qHTS Assay for inhibitors of the human cytomegalovirus (HCMV). HFF cells, HCMV-luciferase reporter, 72 h; hits give low values. activity change, negative = inhibition, % at 57.5 µM. 410,000 compounds, 4.5% hits. AID 1259415, 2018; in the data active means activity change below about -60%; inconclusive means no clear call, values can overlap the other calls; inactive means above about -39%; further: on the % scale 0 is the no-effect control and ±100 the full control effect
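Steps: HFFs plated, 16 h 37C; compounds added; HCMV-luciferase added to MOI 1 PFU/cell; 72 h 37C; OneGlo reagent, 5 min room temperature; luminescence read, normalized to controls.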
Pf growth 96h = Primary qHTS for delayed death inhibitors of the malarial parasite plastid, 96 hour incubation. Potency, µM (titrated, usually from 28.7 µM), inactives show top-dose activity change, negative = inhibition, actives largely listed as inhibitors. P. falciparum luciferase reporter growth, 96 h. AID 504834, 2011. 320,000 compounds, 6.9% hits; further: potency means the concentration at half of the fitted maximal effect; on the % scale 0 is the no-effect control and ±100 the full control effect
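Two-generation exposure (96 h) targets delayed-death phenotype. Reporter parasites carrying integrated firefly luciferase, in red cells at 2% hematocrit and 0.05% parasitemia final, kept at 37 C, 5% CO2; luminescence loss indicates inhibition.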
Numbers without * were called inactive; ? = inconclusive; · = no result given; ! = not active in a repeat; [ ] = dose if it differs, or a comment. This is a sample that favours compounds with a hit; in the whole collection about 15% have one here. Unless noted, the call rests on the fitted dose curve; in most records, active means well fitted curve in the direction sought with a large enough effect; inconclusive means small, poorly fitted or top-dose-only effect, or another doubt; inactive means no such curve, though single readings can be large; an effect the other way counts as inactive or inconclusive.

SMILES	SARS PLpro yeast	HCV inhibitor	Sm TGR block	Pf growth 48h	HCMV antiviral	Pf growth 96h
CCCCCC(=O)Nc1ccc(-c2csc(N)n2)cc1	0%	?	-3%	?	-26	3%
Cc1ccc(CN2CCN(Cc3cccc4nccnc34)CC2CCO)cc1 (configuration not stated)	1%	2%	-4%	5%	3	-5%
Cc1ccc2nc(-c3ccccc3)cc(C(=O)N3CCN(c4ccccc4O)CC3)c2c1	0%	1%	-20%	10µM*	8	?
O=C(Nc1ccc(C(=O)O)cc1)/C(=C\c1cccc([N+](=O)[O-])c1)NC(=O)c1ccc(Br)o1	-3%	7%	1%	-17%	-40	?
COCCNC(=O)CN(Cc1ccc(Cl)cc1)S(C)(=O)=O	-2%	4%	3%	15%	29	·
CCOc1ccc(NS(=O)(=O)c2ccc3[nH]c4c(c3c2)CCCC4)cc1	·	·	9%	·	2	·
Cc1c(C(=O)NCCN2C(=O)S/C(=C\c3cccnc3)C2=O)cccc1[N+](=O)[O-]	1%	1%	8%	5.2µM*	-19	?
Cc1cccc(Cl)c1NC(=S)N1CCN(c2ccc([N+](=O)[O-])cn2)CC1	2%	?	8%	1.7µM*	-14	1.7µM*
COc1ccc2c(Cl)c(C(=O)NCCCn3ccnc3)sc2c1Cl	1%	?	1%	10µM*	-11	?
CCOC(=O)C1=C(O)/C(=C/c2cn(CC(=O)N3CCCC3)c3ccccc23)SC1=Nc1ccccc1	4%	11µM*	-8%	4.7µM*	·	3.3µM*
CC(C(=O)NCCN1C(=O)S/C(=C\c2cccnc2)C1=O)N1C(=O)c2ccccc2C1=O (configuration not stated)	6%	7%	4%	?	-8	3%
OCC1COC(c2ccccc2)=N1 (configuration not stated)	·	·	·	·	69	·
COc1ccccc1NC(=O)c1ccc(CSc2ccccc2)o1	-6%	·	-5%	19%	-36	-9%
CSc1ccc(CCNC(=O)C(C)n2nc(C)c3c(C)n(-c4ccccc4)nc3c2=O)cc1 (configuration not stated)	·	·	1%	·	-33	·
CCc1ccccc1N1C(=O)N(Cc2ccccc2C)c2ccccc2S1(=O)=O	·	·	17%	·	-105*	·
O=C(Nc1ccc(N2CCN(C(=O)c3ccccc3)CC2)cc1)c1ccc(Br)o1	-12%	?	-10%	?	-25	37%
Cc1ccc(CN2CCC(CNC(=O)c3ccc(NC(=O)C4=CSCCO4)cc3)CC2)cc1	-3%	13µM*	-12%	?	-34	?
CCOc1cc(-c2cc(-c3ccc(N)cc3)nc(N)c2C#N)ccc1O	-9%	?	-22%	12µM*	20	86%
O=C(CN(c1cccc([N+](=O)[O-])c1)S(=O)(=O)c1ccccc1)N1CCCCC1	1%	5%	4%	22%	-3	-25%
Cn1nnnc1Sc1c(Cl)cccc1[N+](=O)[O-]	13%	1%	-12%	-12%	-91*	?
O=C(Nc1cccc(F)c1)/C(=C\c1cccnc1)NC(=O)c1ccco1	1%	15%	4%	-6%	-20	-1%
CCOc1ccc(N(CC(=O)Nc2ccccc2CC)S(=O)(=O)c2c(C)noc2C)cc1	·	·	0%	·	-91*	·
CCC1CCCCN1S(=O)(=O)c1ccc(NC(=O)c2cccs2)cc1 (configuration not stated)	-27%	?	3%	2.3µM*	-36	-19%
O=C(OCC(=O)N1CCN(C(=O)c2ccco2)CC1)c1cccc(S(=O)(=O)N2CCc3ccccc32)c1	1%	?	-19%	-4%	6	-28%
Cc1sc2nc(CN3CCOCC3)nc(N3CCN(S(=O)(=O)c4ccccc4)CC3)c2c1C	-7%	-1%	-7%	9.3µM*	?	?
SMILES	SARS PLpro yeast	HCV inhibitor	Sm TGR block	Pf growth 48h	HCMV antiviral	Pf growth 96h
Cc1ccc(C)c(N2CC(C(=O)Nc3cc(C)on3)CC2=O)c1 (configuration not stated)	-2%	3%	-3%	13%	-34	-1%
COc1ccccc1C(c1nnnn1C(C)(C)C)N1CCN(C(=O)c2ccco2)CC1 (configuration not stated)	3%	9%	-8%	4.7µM*	-17	?
O=C1CC(=C(c2ccccc2)c2ccccc2)C(=O)N1CCCCN1CCN(c2ccccc2)CC1	-3%	1µM*	-12%	·	0	3.3µM*
FC(F)(F)c1ccccc1-c1ccc2nncn2c1	·	·	·	·	1	·
CCOC(=O)[C@H]1[C@H]2COc3ccc(C)cc3[C@@H]2N2C(=O)CN(C)C(=O)[C@@]12C	·	13%	·	·	-12	·
O=C(O)/C(=C1\OC(=O)c2ccccc21)c1ccccc1	-3%	6%	-2%	-19%	-12	-9%
Cc1cc(C)c(S(=O)(=O)N2CCOC2CNC(=O)C(=O)NCCCN2CCOCC2)c(C)c1 (configuration not stated)	-1%	8%	?	20%	?	?
O=C(NCc1ccccc1Cl)C1CCC(=O)N(CC2CCCCC2)C1 (configuration not stated)	-5%	3%	1%	3%	-29	16%
COc1ccc(Oc2coc3c(CN4CCOCC4)c(O)ccc3c2=O)cc1	5%	2%	45µM*	·	18	2.9µM*
COc1cccc(C2c3cccn3-c3ccccc3N2C=NC(C)(C)C)c1 (configuration not stated)	·	·	·	·	22	·
CCCCC(=O)NS(=O)(=O)c1ccc(N=NN(CC)CC)cc1	0%	-1%	-8%	-2%	-37	-12%
N#Cc1c(NC(=S)NC(=O)c2ccccc2)sc2c1CCCC2	-7%	10%	?	35%	13	?
Cc1ccc(NS(=O)(=O)c2c(C)[nH]c(=O)[nH]c2=O)cc1F	2%	11%	2%	13%	·	?
CCCCCCN1C=CC(=C2C(=O)c3ccccc3C2=O)C=C1	0%	3%	0%	-17%	-66*	137%
Cn1c(=O)c2c(nc(NCc3ccc4c(c3)OCO4)n2Cc2ccccc2F)n(C)c1=O	0%	?	2%	?	-17	6%
CC(C)n1nc(C(=O)Nc2cccc(S(=O)(=O)N3CCOCC3)c2)c2ccccc2c1=O	-1%	?	-1%	?	23	10µM*
Cc1cc(N/N=C/c2ccc(Cl)cc2)nc(NCc2ccccc2)n1	-25%	35µM*	1%	1µM*	-13	0.74µM*
CCOC(=O)c1c(C)n(C)c2ccc(OC)c(NC(=O)CN3CCN(Cc4ccccc4)CC3)c12	4%	?	11%	10µM*	9	26%
COc1ccc(CC(=O)Nc2nc(-c3ccncc3)cs2)cc1	-3%	?	-7%	?	-82*	13µM*
CCN(CC)c1ccc(C(=O)OCc2cc(=O)oc3cc(O)ccc23)cc1	-10%	22µM*	4%	?	-104*	4.7µM*
